Screening results (PubChem BioAssay)
In the library only some 11% were active in any assay of this set; here they are far more common.
AmpC inh detg: AmpC beta-lactamase inhibition with detergent present; P00811; AmpC hydrolysis of nitrocefin, absorbance 480 nm, 0.01% Triton; Potency, µM (highest dose often 114 µM), usual class: inhibitors; actives 0.041% (n = 370,000); further: nearly all actives have a fitted effect of over 25% in size
Target sequence (P00811 whole entry, looked up): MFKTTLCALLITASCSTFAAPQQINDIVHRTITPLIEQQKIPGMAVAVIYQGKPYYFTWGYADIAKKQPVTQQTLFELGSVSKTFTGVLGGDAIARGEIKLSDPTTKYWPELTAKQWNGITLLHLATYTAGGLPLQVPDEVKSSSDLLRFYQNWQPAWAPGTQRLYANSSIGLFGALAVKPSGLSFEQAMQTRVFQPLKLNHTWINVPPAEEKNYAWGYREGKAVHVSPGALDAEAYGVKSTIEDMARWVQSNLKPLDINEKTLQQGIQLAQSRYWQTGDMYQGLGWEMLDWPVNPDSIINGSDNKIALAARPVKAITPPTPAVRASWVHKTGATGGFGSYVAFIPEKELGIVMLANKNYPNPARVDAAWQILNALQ
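AmpC (5.3 nM in the dispensed reagent) in 20 mM phosphate pH 7.0 with 0.01% (detergent screen) or 0.0001% Triton X-100 was preincubated with compounds for 15 min at room temperature. Nitrocefin was then added from an 800 uM solution, and hydrolysis was followed at 480 nm.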
HCV inh: HCV inhibition; Huh7.5.1 HCVcc-Cre infection, luciferase reporter, 44 h; Potency, µM (titrated, usually from 41.8 µM), hits mostly inhibitors; actives 3.4% (n = 340,000)
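Reporter virus HCVcc-Cre (~0.5 moi) infects cells exposed to compound; seeding density 1,000 cells/well with 4 h settling beforehand. Luminescence, 15 sec read, taken 44 h post-infection following a 15 min RT substrate incubation.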
Pf growth 48h: inhibits P. falciparum growth in the first generation, 48 h. P. falciparum luciferase growth in erythrocytes, 48 h. Potency, µM (series often up to 28.7 µM), most hits filed as inhibitors. actives 5.9% (n = 310,000). AID 504832
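Parasite viability was followed by luminescence of a genomically integrated firefly luciferase. Cultures held 0.1% parasitemia at 2% hematocrit (final), incubated under 5% CO2 at 37 C.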
Pf growth 96h: P. falciparum growth inhibition at 96 hour, primary screen for plastid delayed-death inhibitors. P. falciparum luciferase reporter growth, 96 h. Potency, µM (top dose mostly 28.7 µM), actives largely listed as inhibitors. actives 6.9% (n = 320,000). AID 504834
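P. falciparum expressing integrated firefly luciferase grown in erythrocytes (2% hematocrit, 0.05% parasitemia final) with compounds for 96 hours at 37 C, 5% CO2. Growth inhibition read as loss of luminescence after adding luciferase detection reagent.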
AmpC inh no detg: blocks E. coli AmpC beta-lactamase in detergent-free assay; P00811; AmpC nitrocefin hydrolysis, absorbance 480 nm, 0.0001% Triton; Potency, µM (series often up to 57.1 µM), usual class: inhibitors; actives 0.52% (n = 330,000); AID 485341; further: nearly all actives have a fitted effect of over 20% in size
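AmpC (5.3 nM in the dispensed reagent) in 20 mM phosphate pH 7.0 with 0.01% (detergent screen) or 0.0001% Triton X-100 was preincubated with compounds for 15 min at room temperature. Nitrocefin was then added from an 800 uM solution, and hydrolysis was followed at 480 nm.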
AMA1 RON2 block: disrupts binding of P. falciparum AMA1 to RON2. AlphaScreen AMA1-biotinylated RON2 peptide binding. Potency, µM (titrated, usually from 58.2 µM), usual class: inhibitors. actives 0.2% (n = 360,000); further: nearly all actives have a fitted effect of over 45% in size
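AMA1 (3D7) with his tag at 25 nM final met compounds first, then biotinylated RON2 peptide at 25 nM; detection used donor plus acceptor beads, 10 µg/mL apiece, read by AlphaScreen after 30 min at room temperature.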
A number is an active result; ! = not confirmed by another sample. The call rests on the fitted dose curve; in most records, active means well fitted curve in the direction sought with a large enough effect; inconclusive means small, poorly fitted or top-dose-only effect, or another doubt; inactive means no such curve, though single readings can be large; an effect the other way counts as inactive or inconclusive.

`O=C(Nc1ccc(F)cc1)c1cccnc1Oc1ccccc1` gave AmpC inh detg inactive, HCV inh inactive, Pf growth 96h inactive, AmpC inh no detg inactive and AMA1 RON2 block inactive.
Screening CC(NC(=O)OCc1ccccc1)C(=O)OCN1C(=O)c2ccccc2C1=O (centres undefined) returned AmpC inh detg inactive, HCV inh inactive, Pf growth 48h inactive, Pf growth 96h 11.7µM, AmpC inh no detg inactive and AMA1 RON2 block inactive.
Screening COc1cc2c(c(OC)c1OC)-c1ccc(NC(=O)c3ccccc3)c(=O)cc1[C@@H](NC(C)=O)CC2 returned AmpC inh detg inconclusive, HCV inh inactive, Pf growth 48h 9.28µM, Pf growth 96h inconclusive, AmpC inh no detg inactive and AMA1 RON2 block inactive.
Screening CCn1c(C(=O)NCc2ccccc2Br)cc2oc3ccccc3c21 returned AmpC inh detg inactive.
`Cc1ccc(-c2nc(NC(=O)c3cc(C(C)(C)C)nn3C)sc2C)cc1Cl` gave AmpC inh detg inactive, HCV inh inconclusive, Pf growth 48h 1.9µM, Pf growth 96h 2.1µM, AmpC inh no detg inactive and AMA1 RON2 block inactive.
`Cc1ccc(OCC(O)Cn2c(=N)n(CCN3CCOCC3)c3ccccc32)cc1` (centres undefined) gave AmpC inh detg inconclusive, HCV inh inactive, Pf growth 48h inconclusive, Pf growth 96h inactive, AmpC inh no detg inactive and AMA1 RON2 block inactive.
`CCN1CCN(c2ccc(NC(=O)c3ccc(Cl)c(S(=O)(=O)N4CCCC4)c3)cc2)CC1` gave AmpC inh detg inactive, HCV inh 18µM, Pf growth 48h 10µM, Pf growth 96h inconclusive, AmpC inh no detg inactive and AMA1 RON2 block inactive.
Screening COc1ccc(NS(=O)(=O)c2ccc3c(c2)Cc2ccccc2-3)cn1 returned AmpC inh detg inactive, HCV inh 2.8µM, Pf growth 48h inactive, Pf growth 96h inactive, AmpC inh no detg inactive and AMA1 RON2 block inactive.
`CCOc1ccc(CCNC(=O)Cn2c(=O)c3cccn3c3ccc(F)cc32)cc1OCC` gave AmpC inh detg inactive.
For COc1ccc(OC)c(/C=N/NC(=O)CNC(=O)c2ccc(S(=O)(=O)N3CCCC3)cc2)c1 the results were AmpC inh detg inactive, HCV inh inactive, Pf growth 48h inactive, Pf growth 96h 4.1µM, AmpC inh no detg inactive and AMA1 RON2 block inactive.
Screening CCOC(=O)c1c(NC(=S)N2CCN(C)CC2)sc2c1CCN(C(=O)OCC)C2 returned AmpC inh detg inactive, HCV inh 6.3µM, Pf growth 48h 13µM, Pf growth 96h 12µM, AmpC inh no detg inactive and AMA1 RON2 block inconclusive.
CC1=NNC(=O)/C1=C\c1cn(-c2ccccc2)nc1-c1ccc(F)cc1 was read as AmpC inh detg inactive, HCV inh 4.5µM, Pf growth 48h 5.2µM, Pf growth 96h inactive, AmpC inh no detg inactive and AMA1 RON2 block inactive.
For CCCOc1ccc(-c2nnn(CC(=O)c3ccc4c(c3)OCCO4)n2)cc1 the results were AmpC inh detg inconclusive, HCV inh inconclusive, Pf growth 48h inconclusive, Pf growth 96h 7.38µM, AmpC inh no detg inactive and AMA1 RON2 block inactive.
`Cn1c(CNc2nc(-c3ccccc3)cs2)nnc1SCC(=O)OC1CCCCC1` gave AmpC inh detg inactive, HCV inh inactive, Pf growth 48h 2.3µM, Pf growth 96h inconclusive, AmpC inh no detg inactive and AMA1 RON2 block inactive.
Screening Cc1cc(Nc2cccc(C(F)(F)F)c2)nc2ccc(NC(=O)Cc3ccc(Cl)cc3)cc12 returned AmpC inh detg inactive.
For CCOC(=O)c1cc(OC(=O)c2cccc(F)c2)n(-c2ccccc2)n1 the results were AmpC inh detg inactive.
CC(C)(C)Sc1ccc2nc3c(n2c1)CCCC3 was read as AmpC inh detg inactive, HCV inh inconclusive, Pf growth 48h 11.7µM, Pf growth 96h inconclusive, AmpC inh no detg inactive and AMA1 RON2 block inactive.
`O=C(c1cc(Br)ccc1Cl)N1CCN(c2ncccn2)CC1` gave AmpC inh detg inactive, HCV inh inactive, Pf growth 48h inactive, Pf growth 96h inactive, AmpC inh no detg inactive and AMA1 RON2 block inactive.
Screening CCOC(=O)C1(Cc2ccccc2)CCN(Cc2cccc(OC)c2O)CC1 returned AmpC inh detg inactive, HCV inh inconclusive, Pf growth 48h inconclusive, Pf growth 96h 10.4µM, AmpC inh no detg inactive and AMA1 RON2 block inactive.
Screening O=C(N/N=C/c1ccc2c(c1)OCO2)C(=O)Nc1ccccc1Cl returned AmpC inh detg inactive, HCV inh inactive, Pf growth 48h inactive, Pf growth 96h inactive, AmpC inh no detg inactive and AMA1 RON2 block inactive.
Screening O=C(NNc1ccc(C(F)(F)F)cc1[N+](=O)[O-])c1ccc(NS(=O)(=O)c2ccc(F)cc2)cc1 returned AmpC inh detg inactive, HCV inh inactive, Pf growth 48h inconclusive, Pf growth 96h 8.3µM, AmpC inh no detg inactive and AMA1 RON2 block inactive.
Screening COc1ccc(C2=Nn3c(nnc3-c3ccccc3OC)SC2)cc1OC returned AmpC inh detg inconclusive, HCV inh inconclusive, Pf growth 48h 10µM, Pf growth 96h 3.7µM!, AmpC inh no detg inactive and AMA1 RON2 block inactive.
Screening Cc1oc(-c2ccccc2Cl)nc1CS(=O)CC(=O)N1CCN(c2cccc(C(F)(F)F)c2)CC1 (centres undefined) returned AmpC inh detg inactive.
`Cc1ccccc1-c1noc(-c2ccc(Cl)cc2)n1` gave AmpC inh detg inactive, HCV inh inactive, Pf growth 48h inactive, Pf growth 96h inconclusive, AmpC inh no detg inactive and AMA1 RON2 block inactive.
`CCN1C(=O)[C@H]2[C@@H](c3ccc(-c4ccc(C(C)=O)cc4)cc3)N[C@@](Cc3ccccc3)(C(=O)OC)[C@H]2C1=O` gave AmpC inh detg inconclusive, HCV inh inconclusive, Pf growth 48h 13µM, Pf growth 96h 10µM, AmpC inh no detg inactive and AMA1 RON2 block inactive.
Screening CC1=CCC(C(C)(C)O)CC1 (centres undefined) returned Pf growth 48h inactive and Pf growth 96h inactive.
For CN1C(=O)Cc2cc(S(=O)(=O)CCC(=O)Nc3ccccc3)ccc21 the results were AmpC inh detg inactive.
